Assay [1] concerns the target Retinoic acid receptor RXR-alpha (Homo sapiens) (UniProt P19793). The assay is described as follows: OT_NURR1_NURR1RXRa_1440: Odyssey Thera (OT) 24-hour HEK293T Protein Complementation Assay for Nurr1/retinoid X receptor (RXR) (AID 2283386; active = hit-call score of the fitted dose curve at least 0.9, where 1 is the maximum). In a few lines: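 Steps: fragment-tagged Nurr1 and RXRα expressed in HEK293T; compounds added; after 24 h, complemented reporter quantified by fluorescence intensity; signal increase over DMSO fitted as the single endpoint.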

The target in assay [2] is Peroxisome proliferator-activated receptor gamma (Homo sapiens) (UniProt P37231). Put plainly: OT_PPARg_PPARgSRC1_0480: Odyssey Thera (OT) 8-hour Protein-Complementation Assay for Peroxisome Proliferator-activated Receptor Gamma / SRC-1 Co-activator (AID 2283387; active = hit-call score of the fitted dose curve at least 0.9, where 1 is the maximum;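 also: nuclear to cytoplasmic split Venus YFP fluorescence ratio reporting PPARg SRC-1 interaction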). The gist of the method:
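Protein-fragment complementation in HEK293T: Venus YFP halves (residues 1-158, 159-239, mutated to IFP1/IFP2) fused to PPARg/SRC-1. 8 h exposure; N/C ratio at 488 nm; DMSO negative control.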

The target is the same in assay [3]. The assay is described as follows: OT_PPARg_PPARgSRC1_1440: Odyssey Thera (OT) 24-hour Protein-Complementation Assay for Peroxisome Proliferator-activated Receptor Gamma/ SRC-1 Co-activator (AID 2283388; active = hit-call score of the fitted dose curve at least 0.9, where 1 is the maximum;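 also: nuclear to cytoplasmic ratio of reconstituted Venus YFP fluorescence in fixed imaged cells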). In a few lines: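 Readout is the 488 nm N/C fluorescence ratio from fixed, Draq5-stained HEK293T cells after 24 h compound exposure. Cells carried transiently transfected PPARg and SRC-1 fused to Venus fragments, transfected 48 h before treatment.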

Assay [4] is described as follows: CEETOX_H295R_11DCORT: CeeTox H295R High-throughput Steroidogenesis Assay for 11-Deoxycortisol (11DCORT) (AID 2283432).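 As to AC50: 11-deoxycortisol secreted into the medium measured by LC-MS/MS.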 As to conditions: actives raise or lower the signal. The gist of the method:
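Adrenal carcinoma line H295R, run per OECD 456 with minor changes, was forskolin-stimulated (10 uM, 48 h) before a 48 h chemical exposure at 0.1% DMSO. Secreted 11-deoxycortisol was quantified by HPLC-MS/MS.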

A short description of assay [5]: CEETOX_H295R_OHPREG: CeeTox H295R High-throughput Steroidogenesis Assay for OH-Pregnenolone (OHPREG) (AID 2283434). As to conditions: actives raise or lower the signal. The gist of the method: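 Secreted 17alpha-hydroxypregnenolone measured by HPLC-MS/MS after liquid-liquid extraction. Human adrenal H295R cells received 48 h forskolin (10 uM) stimulation before 48 h chemical exposure at 0.1% final DMSO; MTT viability in same wells; bidirectional fit against DMSO.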

Assay [6] is described as follows: CEETOX_H295R_CORTIC: CeeTox H295R High-throughput Steroidogenesis Assay for Corticosterone (CORTIC) (AID 2283437). The following applies: actives raise or lower the signal. In a few lines:
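Medium corticosterone was quantified by tandem mass spectrometry following 48 hours of chemical exposure (0.1% DMSO) in human H295R cells previously stimulated 48 hours with 10 uM forskolin. Viability checked by MTT; chemicals diluted and retested when viability fell below 70%.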

Assay [7] in a line: CEETOX_H295R_CORTISOL: CeeTox H295R High-throughput Steroidogenesis Assay for Cortisol (AID 2283438). The following applies: actives raise or lower the signal. In a few lines: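 Cortisol synthesis by H295R cells is measured 48 h after chemical dosing, following a 48 h stimulation with 10 uM forskolin. Hormone is extracted and quantified by HPLC-MS/MS, and activity is fitted bidirectionally against the DMSO control.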

Assay [8] in a line: CEETOX_H295R_DOC: CeeTox H295R High-throughput Steroidogenesis Assay for DOC (AID 2283439). As to conditions: actives raise or lower the signal. The gist of the method: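 Steps: seed H295R, adhere overnight; 10 uM forskolin 48 h; replace with chemical medium (0.1% DMSO) 48 h; collect medium, MTBE extraction, HPLC-MS/MS for DOC. Viability then checked by MTT; cytotoxic chemicals diluted until viability ≥70%.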

A short description of assay [9]: CEETOX_H295R_PROG: CeeTox H295R High-throughput Steroidogenesis Assay for Progesterone (PROG) (AID 2283442).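 As to AC50: human H295R adrenal cells primed with 10 µM forskolin before dosing.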 As to conditions: actives raise or lower the signal. The gist of the method:
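Progesterone secreted by human H295R cells was measured by LC-MS/MS following 48 h chemical exposure at 0.1% DMSO, preceded by 48 h forskolin (10 uM) stimulation. Same-well MTT viability; cytotoxic concentrations diluted 10- or 100-fold and retested.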

Read-out in assay [10]: Tumor necrosis factor receptor superfamily member 6 (Homo sapiens) (UniProt P25445)
The assay is described as follows: LTEA_HepaRG_FAS: Life Technologies and Expression Analysis (LTEA) Assay for Fas cell surface death receptor (FAS) using HepaRG (AID 2283447). The following applies: mRNA level, 48 h; actives raise or lower the signal. The gist of the method:
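FAS transcript level was measured by TaqMan qRT-PCR against three housekeeping genes after 48 h chemical exposure. Cells were HepaRG, 0.5% DMSO vehicle, with a top concentration of 100 uM and half-log dilutions over eight points, in duplicate.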

Read-out in assay [11]: Fatty acid synthase (Homo sapiens) (UniProt P49327)
The assay is described as follows: LTEA_HepaRG_FASN: Life Technologies and Expression Analysis (LTEA) Assay for Fatty Acid Synthase (FASN) using HepaRG (AID 2283448).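 As to AC50: differentiated human HepaRG liver cells in serum-free induction medium.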 The following applies: mRNA level, 48 h; actives raise or lower the signal. In a few lines:
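Cells were plated, cultured 48 h, switched to serum-free induction medium, then dosed in duplicate (max 100 uM, half-log dilutions, 0.5% DMSO) for 48 h. RNA was then isolated and FASN quantified by qRT-PCR.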

Read-out in assay [12]: Cyclin D1 (CCND1), CCND1 (gene 595)
The assay is described as follows: LTEA_HepaRG_CCND1: Life Technologies and Expression Analysis (LTEA) Assay for Cyclin D1 (CCND1) using HepaRG (AID 2283451). As to conditions: mRNA level, 48 h; actives raise or lower the signal. The gist of the method:
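Expression of CCND1 was quantified by qRT-PCR on Fluidigm arrays using ACTB, GAPDH and POLR2A as reference genes. HepaRG cultures, plated 48 h beforehand, were dosed for 48 h at up to 100 uM (half-log, 8 points) in 0.5% DMSO.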

Read-out in assay [13]: catalase (CAT), CAT (gene 847)
Put plainly: LTEA_HepaRG_CAT: Life Technologies and Expression Analysis (LTEA) Assay for catalase (CAT) using HepaRG (AID 2283452). As to conditions: mRNA level, 48 h; actives raise or lower the signal. In a few lines:
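Expression of CAT was quantified by TaqMan qRT-PCR with ACTB/GAPDH/POLR2A normalization after 48 h chemical exposure of HepaRG. Eight-point half-log series, top 100 uM, in 0.5% DMSO; gain or loss fitted against vehicle.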

Read-out in assay [14]: flavin-containing dimethylaniline monooxygenases 3 (FMO3), FMO3 (gene 2328)
The assay is described as follows: LTEA_HepaRG_FMO3: Life Technologies and Expression Analysis (LTEA) Assay for flavin-containing dimethylaniline monooxygenases 3 (FMO3) using HepaRG (AID 2283453).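 As to AC50: differentiated human HepaRG liver cells in serum-free induction medium; FMO3 transcript by TaqMan qRT-PCR normalized to ACTB GAPDH and POLR2A.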 As to conditions: mRNA level, 48 h; actives raise or lower the signal. The gist of the method: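 FMO3 transcript quantified by TaqMan qRT-PCR against three housekeeping genes after 48 h chemical exposure of HepaRG cells. Eight-point half-log series, top 100 uM, 0.5% DMSO vehicle; phenobarbital 1mM induction control; up- or down-regulation fitted.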

Read-out in assay [15]: Cytochrome P450 (CYP1A1), CYP1A1 (gene 1543)
Put plainly: LTEA_HepaRG_CYP1A1: Life Technologies and Expression Analysis (LTEA) Assay for Cytochrome P450 (CYP1A1) using HepaRG (AID 2283454). As to conditions: mRNA level, 48 h; actives raise or lower the signal. The gist of the method: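 CYP1A1 transcript levels measured by Fluidigm qRT-PCR against three housekeeping genes, 48 h after chemical dosing of human HepaRG cells (highest concentration 100 uM, half-log steps, 0.5% DMSO vehicle). Gain or loss of signal fitted relative to DMSO.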

Read-out in assay [16]: Cyclin D2 (CCND2), CCND2 (gene 894)
The assay is described as follows: LTEA_HepaRG_CCND2: Life Technologies and Expression Analysis (LTEA) Assay for Cyclin D2 (CCND2) using HepaRG (AID 2283449). As to conditions: mRNA level, 48 h; actives raise or lower the signal. In a few lines:
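CCND2 transcript levels, quantified by qRT-PCR and normalised to three housekeeping genes, were fitted bidirectionally against 0.5% DMSO. HepaRG cultures were dosed 48 h in duplicate with an 8-point half-log series up to 100 uM.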

Read-out in assay [17]: Cyclin Dependent Kinase Inhibitor 1A (CDKN1A), CDKN1A (gene 1026)
Put plainly: LTEA_HepaRG_CDKN1A: Life Technologies and Expression Analysis (LTEA) Assay for Cyclin Dependent Kinase Inhibitor 1A (CDKN1A) using HepaRG (AID 2283450). As to conditions: mRNA level, 48 h; actives raise or lower the signal. In a few lines:
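Expression quantified by Fluidigm qRT-PCR with ACTB, GAPDH and POLR2A normalization, fitted bidirectionally against 0.5% DMSO. Cells: HepaRG, plated 48 h then treated 48 h in serum-free induction medium, top concentration 100 uM with half-log dilutions.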

The nature of assay [18]: CEETOX_H295R_ESTRADIOL: CeeTox H295R High-throughput Steroidogenesis Assay for Estradiol (AID 2283440).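 Also: estradiol secreted into medium quantified by LC-MS/MS after dansyl derivatisation.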 As to conditions: actives raise or lower the signal. In a few lines: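 Estradiol in spent medium measured by LC-MS/MS after dansyl chloride derivatisation. Forskolin-primed (10 uM, 48 h) human adrenal H295R cells received test chemical 48 h at 0.1% DMSO; concentrations lowered until MTT viability >/=70%.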

Assay [19] in a line: CEETOX_H295R_ESTRONE: CeeTox H295R High-throughput Steroidogenesis Assay for Estrone (AID 2283441). As to conditions: actives raise or lower the signal. In a few lines:
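Estrone secreted into medium quantified by LC-MS/MS after dansyl chloride derivatization, following 48 h chemical exposure (0.1% DMSO final) of forskolin-prestimulated (10 uM, 48 h) H295R cells; gain or loss fitted against DMSO; MTT viability in same wells.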

Assay [20] is described as follows: CEETOX_H295R_ANDR: CeeTox H295R High-throughput Steroidogenesis Assay for Androstenedione (ANDR) (AID 2283436). The following applies: actives raise or lower the signal. The gist of the method:
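Medium from 48 h chemical-treated H295R adrenal cells was extracted with MTBE and androstenedione measured by LC-MS/MS. Activity was fit in both directions relative to DMSO. Cytotoxic concentrations were re-tested after dilution until MTT viability reached ≥70%.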

For orientation: AC50 means the concentration at which the activity in the assay is half-maximal.

Results filed as inconclusive are left out. Active and inactive are the calls of the source. The calls were made as follows, unless noted: active = hit-call score of the fitted dose curve at least 0.9, where 1 is the maximum; inactive = score below 0.9.

Retinoic acid receptor RXR-alpha (Homo sapiens), sequence (P19793 whole entry, looked up, the tested form may be a part): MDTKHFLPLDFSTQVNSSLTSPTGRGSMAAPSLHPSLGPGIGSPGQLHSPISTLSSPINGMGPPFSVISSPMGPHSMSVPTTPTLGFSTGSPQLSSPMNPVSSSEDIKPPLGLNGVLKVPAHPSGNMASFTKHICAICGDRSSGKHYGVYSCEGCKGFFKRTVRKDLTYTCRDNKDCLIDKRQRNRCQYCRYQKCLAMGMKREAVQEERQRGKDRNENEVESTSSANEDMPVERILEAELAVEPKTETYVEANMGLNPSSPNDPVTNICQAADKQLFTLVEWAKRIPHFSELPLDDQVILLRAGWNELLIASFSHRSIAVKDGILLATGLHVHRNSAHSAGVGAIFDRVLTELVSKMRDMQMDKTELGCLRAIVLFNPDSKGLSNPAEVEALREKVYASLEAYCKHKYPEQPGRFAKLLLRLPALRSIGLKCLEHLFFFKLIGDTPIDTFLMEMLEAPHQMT
Peroxisome proliferator-activated receptor gamma (Homo sapiens), sequence (P37231 whole entry, looked up, the tested form may be a part): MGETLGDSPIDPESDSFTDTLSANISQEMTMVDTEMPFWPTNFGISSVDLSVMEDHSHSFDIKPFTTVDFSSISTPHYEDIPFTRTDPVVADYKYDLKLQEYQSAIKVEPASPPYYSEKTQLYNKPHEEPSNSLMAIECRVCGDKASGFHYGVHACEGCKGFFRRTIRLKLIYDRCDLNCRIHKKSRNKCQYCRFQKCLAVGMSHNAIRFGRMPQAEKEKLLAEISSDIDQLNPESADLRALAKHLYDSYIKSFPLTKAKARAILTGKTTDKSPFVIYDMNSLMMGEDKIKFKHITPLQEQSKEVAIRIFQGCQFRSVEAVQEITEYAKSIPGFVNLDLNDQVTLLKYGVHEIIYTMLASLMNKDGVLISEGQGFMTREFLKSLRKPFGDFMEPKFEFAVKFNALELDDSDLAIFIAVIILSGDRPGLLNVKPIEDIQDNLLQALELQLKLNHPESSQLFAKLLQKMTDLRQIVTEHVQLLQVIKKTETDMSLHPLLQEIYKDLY
Fatty acid synthase (Homo sapiens), sequence (P49327 whole entry, looked up): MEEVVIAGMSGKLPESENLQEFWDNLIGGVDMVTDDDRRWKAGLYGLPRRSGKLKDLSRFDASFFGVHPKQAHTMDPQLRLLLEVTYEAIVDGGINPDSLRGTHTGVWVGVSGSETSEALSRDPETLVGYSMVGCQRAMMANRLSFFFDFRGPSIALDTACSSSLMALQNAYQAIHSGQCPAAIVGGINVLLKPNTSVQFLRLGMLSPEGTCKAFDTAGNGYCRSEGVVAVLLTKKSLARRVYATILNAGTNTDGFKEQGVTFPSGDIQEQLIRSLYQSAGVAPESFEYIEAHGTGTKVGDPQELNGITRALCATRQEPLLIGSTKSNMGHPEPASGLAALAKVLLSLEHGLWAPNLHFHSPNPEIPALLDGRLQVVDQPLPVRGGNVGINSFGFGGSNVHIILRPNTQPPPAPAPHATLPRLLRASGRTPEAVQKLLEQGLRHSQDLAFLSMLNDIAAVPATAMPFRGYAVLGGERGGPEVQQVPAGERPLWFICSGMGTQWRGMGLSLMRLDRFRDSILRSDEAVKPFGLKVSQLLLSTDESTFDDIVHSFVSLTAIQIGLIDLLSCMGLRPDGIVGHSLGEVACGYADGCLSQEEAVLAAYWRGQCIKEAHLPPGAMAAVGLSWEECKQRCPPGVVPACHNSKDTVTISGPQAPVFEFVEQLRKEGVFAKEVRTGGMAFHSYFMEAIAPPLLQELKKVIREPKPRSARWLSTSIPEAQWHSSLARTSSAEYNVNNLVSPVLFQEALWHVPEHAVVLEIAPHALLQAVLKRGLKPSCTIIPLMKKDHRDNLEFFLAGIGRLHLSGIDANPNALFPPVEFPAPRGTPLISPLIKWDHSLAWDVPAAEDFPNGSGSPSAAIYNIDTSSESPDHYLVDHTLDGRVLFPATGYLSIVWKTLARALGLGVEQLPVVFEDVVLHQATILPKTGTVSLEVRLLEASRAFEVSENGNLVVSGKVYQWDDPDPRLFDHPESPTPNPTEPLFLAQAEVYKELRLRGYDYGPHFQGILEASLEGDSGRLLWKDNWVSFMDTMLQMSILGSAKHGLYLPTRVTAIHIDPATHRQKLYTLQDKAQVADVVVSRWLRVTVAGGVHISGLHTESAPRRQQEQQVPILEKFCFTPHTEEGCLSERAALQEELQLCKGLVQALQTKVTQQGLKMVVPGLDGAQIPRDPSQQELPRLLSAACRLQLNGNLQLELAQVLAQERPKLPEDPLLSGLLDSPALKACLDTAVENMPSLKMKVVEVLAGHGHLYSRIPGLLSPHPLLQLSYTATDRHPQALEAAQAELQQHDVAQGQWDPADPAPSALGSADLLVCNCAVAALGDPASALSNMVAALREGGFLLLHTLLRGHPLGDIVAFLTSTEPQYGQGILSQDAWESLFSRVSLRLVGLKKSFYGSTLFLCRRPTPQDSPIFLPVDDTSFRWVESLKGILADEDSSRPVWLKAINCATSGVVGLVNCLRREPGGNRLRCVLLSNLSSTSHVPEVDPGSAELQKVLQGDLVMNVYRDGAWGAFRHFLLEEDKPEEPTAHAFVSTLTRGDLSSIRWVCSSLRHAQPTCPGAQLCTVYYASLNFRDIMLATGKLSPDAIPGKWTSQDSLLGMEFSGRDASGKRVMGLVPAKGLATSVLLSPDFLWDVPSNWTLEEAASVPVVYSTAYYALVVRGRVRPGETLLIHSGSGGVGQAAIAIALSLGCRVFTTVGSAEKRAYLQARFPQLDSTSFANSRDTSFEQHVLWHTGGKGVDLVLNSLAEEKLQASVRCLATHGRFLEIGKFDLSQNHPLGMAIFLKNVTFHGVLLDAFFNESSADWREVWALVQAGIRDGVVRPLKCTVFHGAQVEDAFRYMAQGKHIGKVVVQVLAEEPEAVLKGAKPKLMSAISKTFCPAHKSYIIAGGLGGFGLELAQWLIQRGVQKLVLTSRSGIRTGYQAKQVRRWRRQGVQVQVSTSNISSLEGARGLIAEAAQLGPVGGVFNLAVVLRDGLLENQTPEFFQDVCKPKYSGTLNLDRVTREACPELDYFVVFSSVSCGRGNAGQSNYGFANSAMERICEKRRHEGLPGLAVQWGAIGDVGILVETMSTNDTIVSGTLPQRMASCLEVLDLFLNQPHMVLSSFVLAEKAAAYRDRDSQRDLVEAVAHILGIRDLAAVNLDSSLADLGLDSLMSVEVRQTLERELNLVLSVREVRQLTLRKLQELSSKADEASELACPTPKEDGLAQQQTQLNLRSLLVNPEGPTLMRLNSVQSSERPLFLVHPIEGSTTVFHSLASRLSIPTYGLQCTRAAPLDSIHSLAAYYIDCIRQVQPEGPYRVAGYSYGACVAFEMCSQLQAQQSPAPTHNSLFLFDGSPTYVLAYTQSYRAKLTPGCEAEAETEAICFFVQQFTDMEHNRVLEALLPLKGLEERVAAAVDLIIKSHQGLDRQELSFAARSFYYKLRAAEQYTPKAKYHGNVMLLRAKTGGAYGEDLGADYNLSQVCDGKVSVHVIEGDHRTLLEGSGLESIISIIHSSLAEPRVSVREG

As to `COC(=O)CCCCC(=O)OC`, the outcome in assay [1], in assay [2], in [3], in assay [4], in assay [5] and in assay [6] was inactive. In addition, the compound was called inactive in assay [7], in assay [8], in assay [9], in [10], in assay [11] and in assay [12]. Further, the compound was called inactive in assay [13], in assay [14] and in assay [15].

Take `N#C[C@@H]1CC(F)(F)CN1C(=O)CNC1CC2CCC(C1)N2c1ncccn1` (some centres not stated): the outcome in [1], in assay [2], in assay [3], in assay [10], in assay [11] and in assay [16] was inactive. Further, the outcome in assay [17], in assay [12] and in assay [14] was inactive. Further, in assay [15], the concentration at half-maximal activity (AC50) was 72.1 µM (active).

As for `CCCCCCCCCCCCc1ccccc1S(=O)(=O)O`, the result in [1], in assay [2], in assay [3], in assay [16], in assay [17] and in assay [12] was inactive. The AC50 was 50 µM (active) in [10], 74.5 µM (active) in assay [11], 83.3 µM (active) in [14] and 30.6 µM (active) in assay [15].

With `CC(O)C(=O)O` (configuration not stated), the compound was classed as inactive in assay [1].

With `CCOC(=O)CC(O)(CC(=O)OCC)C(=O)OCC`, the compound was classed as inactive in [1], in [2], in assay [3], in assay [10], in assay [11] and in assay [16]. In addition, the call in [17], in assay [12], in [14] and in [15] was inactive.

Regarding `COc1ccc([N+](=O)[O-])cc1N`, the compound was called inactive in assay [1], in assay [2], in assay [3], in assay [5], in [18] and in assay [19]. For the same compound, the compound was called inactive in assay [10], in assay [11], in assay [16], in assay [12], in [13] and in [14]. The half-maximal activity concentration (AC50) in assay [4] was 50 µM (active); in assay [6], 8.72 µM (active); in assay [7], 44.6 µM (active); in assay [8] it was 10.6 µM (active); in assay [9] it was 14.2 µM (active); in assay [15], 50 µM (active).

`CCCCCCCC(=O)O`: the compound was called inactive in assay [1], in [2], in [3], in [10], in assay [11] and in [16]. In addition, the compound was called inactive in assay [17], in assay [12], in assay [14] and in [15].

Regarding `O=C(O)c1ccccc1C(c1ccc(O)cc1)c1ccc(O)cc1`, the compound was classed as inactive in assay [1], in assay [2], in assay [3], in [5], in assay [20] and in assay [6]. Moreover, the compound was called inactive in [7], in assay [18], in assay [19], in [10], in assay [11] and in assay [12]. The compound was classed as inactive in assay [13], in [14] and in [15]. In addition, the AC50 in [4] is 25 µM (active); in [8] it was 6.89 µM (active); in [9] it was 10.2 µM (active).
